Shown are actives, neighbours in structure and some others; about 3.7% of the full set was active somewhere.
HTT prom inh – inhibitors of huntingtin promoter activity. HEK293 HTT promoter firefly luciferase reporter, 24 h. Potency, µM (doses to about 57.5 µM), for inactives: top-dose activity change, negative = inhibition, actives largely listed as inhibitors. 0.93% of 48,000 active. AID 1508623; further: potency means the concentration at half of the fitted maximal effect; nearly all actives have a fitted effect of over 50% in size
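Luminescence was read after Dual-Glo reagent and a 10 min room-temperature incubation. Values were normalized to vehicle (0% activity) and zero RLU (-100% activity). Reporter HEK293 cells had been exposed to compounds (up to 57.5 uM final) for 24 h.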
GPR32 ag – GPR32 (DRV1) agonism, beta-arrestin recruitment. CHO-K1 GPR32 beta-arrestin PathHunter luminescence, 90 min; zero percent set by DMSO-only wells. activation, % at 76.9 µM. 2.5% of 48,000 active;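 active means activation of at least 60% and not above a set upper limit, about 1 call in 100 departs from these limits; inconclusive means activation of 40% to 60%, or above that upper limit; inactive means activation under 40%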; further: 0% is about no effect
Target sequence (O75388 whole entry, looked up): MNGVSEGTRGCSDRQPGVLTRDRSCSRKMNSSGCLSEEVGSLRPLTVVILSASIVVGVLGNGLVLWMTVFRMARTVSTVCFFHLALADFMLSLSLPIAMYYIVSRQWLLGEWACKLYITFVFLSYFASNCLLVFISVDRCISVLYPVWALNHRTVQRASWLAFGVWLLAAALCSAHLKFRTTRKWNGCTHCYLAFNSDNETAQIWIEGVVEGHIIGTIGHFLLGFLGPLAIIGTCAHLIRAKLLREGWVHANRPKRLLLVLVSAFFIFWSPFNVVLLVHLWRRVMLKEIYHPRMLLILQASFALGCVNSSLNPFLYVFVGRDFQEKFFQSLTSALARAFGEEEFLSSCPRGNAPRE
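Beta-arrestin recruitment read-out: luminescence from complemented beta-Gal in CHO-K1 GPR32 PathHunter cells, measured 1 h after detection reagent at ambient temperature following 90 min compound exposure at 37 °C; DMSO served as basal (EC0) control.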
HTT-AS act – activates huntingtin-antisense promoter activity; HEK293 HTT-AS promoter firefly luciferase reporter, 24 h; response scale: percent change from vehicle, -100% = no light; Potency, µM (highest dose often 57.5 µM), inactives show at the top dose activity change, positive = activation, most hits filed as activators; 0.24% of 48,000 active; AID 1508624; further: potency means the concentration at half of the fitted maximal effect; nearly all actives have a fitted effect of over 55% in size
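HEK293 cells carrying firefly luciferase reporters were seeded at 2,500 per well in Opti-MEM and cultured for 24 h. They were then treated with compounds at up to 57.5 uM final for 24 h at 37 degrees C before Dual-Glo luminescence readout.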
The depositor's hits bear a star; [ ] = dose if it differs, or a comment. Unless noted, the call rests on the fitted dose curve; in most records, active means well fitted curve in the direction sought with a large enough effect; inconclusive means small, poorly fitted or top-dose-only effect, or another doubt; inactive means no such curve, though single readings can be large; an effect the other way counts as inactive or inconclusive.

What do the screens show for `O=C(O)Cn1nnc(-c2cc(N3CCC(Oc4cc(F)ccc4Br)CC3)no2)n1`?
HTT prom inh: inconclusive; HTT-AS act: -34%

Results for Cc1cccc(OCCn2c(SCC(N)=O)nc3ccccc32)c1 ?
HTT prom inh: -12%; GPR32 ag: 11; HTT-AS act: 2%

What do the screens show for `O=C(Nc1cccc(OCc2cc(=O)n3c4c(sc3n2)CCCC4)c1)c1ccc(F)cc1`?
HTT prom inh: -9%; GPR32 ag: 22; HTT-AS act: 6%

Results for CCCCOc1ccc(C(=O)NCCc2csc(-c3ccc(OC)cc3)n2)cc1 ?
HTT prom inh: 22µM*; GPR32 ag: -2; HTT-AS act: -40%

Results for CCc1ccc(C2=C(C)C(N3CCC(C(=O)Nc4ccc(F)cc4)CC3)=NS2(=O)=O)cc1 ?
HTT prom inh: inconclusive; GPR32 ag: 74*; HTT-AS act: -27%

What do the screens show for `Cc1ccccc1-c1noc(-c2ccc(N3CCCC3)c([N+](=O)[O-])c2)n1`?
HTT prom inh: 10µM*; GPR32 ag: 24; HTT-AS act: -77%

Results for Cc1ccc(CNCc2c(C(=O)O)c(C)n(Cc3ccc(C)cc3)c2C)cc1 ?
HTT prom inh: -16%; GPR32 ag: 5; HTT-AS act: -15%

How did N#CC1(c2ccc(F)cc2)CCC(=O)CC1 do in these assays?
HTT prom inh: 0%; GPR32 ag: -7; HTT-AS act: 1%

How did CC1CCCN(CCCNC(=O)c2cc3c(Cl)nc4ccccc4c3s2)C1 (configuration not stated) do in these assays?
HTT prom inh: -27%; GPR32 ag: -3; HTT-AS act: -33%

What do the screens show for `O=C(Nc1ccccc1-c1cn2c(CN3CCNCC3)csc2n1)c1cnc2ccccc2n1`?
HTT prom inh: -10%; HTT-AS act: -17%

Results for Cc1ccc(-n2ncc3c(N4CCN(C)CC4)ncnc32)cc1C ?
HTT prom inh: -32%; GPR32 ag: 75*; HTT-AS act: -17%

How did CCCc1cc(=O)[nH]c(Nc2ccc(C(=O)O)cc2)n1 do in these assays?
GPR32 ag: -2

Results for CCOC(=O)c1c(NC(=O)c2ccc(S(=O)(=O)N3CCCC(C)C3)cc2)sc2c1CC(C)(C)NC2(C)C (configuration not stated) ?
HTT prom inh: -66%; GPR32 ag: 120*; HTT-AS act: inconclusive

What do the screens show for `CC(=O)c1cc2ccccc2s1`?
HTT prom inh: 9%; GPR32 ag: -4; HTT-AS act: 6%

Results for Cn1c(CNC(=O)CSc2nc(-c3ccccc3F)nc3cc(=O)[nH]n23)nc2ccccc21 ?
GPR32 ag: -45

How did COc1ccc(-c2ccc3c(N)c(C(=O)Nc4cc(F)ccc4C)sc3n2)cc1 do in these assays?
HTT prom inh: -21%; GPR32 ag: -4; HTT-AS act: -28%

How did Nc1c(C(=O)Nc2ccc(C(F)(F)F)cc2)sc2nc(-c3cccs3)ccc12 do in these assays?
HTT prom inh: 6%; GPR32 ag: 71*; HTT-AS act: -9%

What do the screens show for `CCC(CC)C(=O)Nc1cc(-c2ccccc2F)nn1-c1ccccc1`?
HTT prom inh: -15%; GPR32 ag: -18; HTT-AS act: -9%

Results for CNc1nc(-c2ccc3c(N)n[nH]c3c2)cc(N2C[C@@H](C(=O)NC3CCCCC3)CC[C@@H]2C)n1 ?
HTT prom inh: -18%; HTT-AS act: -26%

What do the screens show for `CCOc1ccc(S(=O)(=O)N2CCC(n3c(C)nc4cccnc43)CC2)cc1`?
HTT prom inh: inconclusive; GPR32 ag: 76*; HTT-AS act: -25%

What do the screens show for `CSc1ccc(CCNc2ncnc3onc(C)c23)cc1`?
HTT prom inh: 1µM*; GPR32 ag: 33; HTT-AS act: -79%

Results for CCn1ccc2c(OCC(=O)NCc3ccc(F)cc3)cccc2c1=O ?
HTT prom inh: -8%; GPR32 ag: 23; HTT-AS act: -11%

Results for O=S(=O)(NCc1ccc(F)cc1)c1ccc2[nH]c3c(c2c1)CCCCC3 ?
HTT prom inh: inconclusive; GPR32 ag: 7; HTT-AS act: -34%

Results for COc1ccccc1N1CCN(CC(O)COc2cc(OC)c(OC)c(OC)c2)CC1 (configuration not stated) ?
HTT prom inh: 12%; GPR32 ag: -4; HTT-AS act: -7%

How did CC(=O)OCc1cc(=O)n2nc(C3CCCCC3)sc2n1 do in these assays?
HTT prom inh: 6%; GPR32 ag: 15; HTT-AS act: 20%

What do the screens show for `CCOC(=O)C=C[C@H](C[C@@H]1CCNC1=O)NC(=O)[C@@H](CC(=O)[C@@H](NC(=O)c1cc(C)on1)C(C)C)Cc1ccc(F)cc1`?
HTT prom inh: 9%; HTT-AS act: 11%

Results for NC1=N[C@H]2[C@H](CS[C@H]2CCCCC(=O)O)N1 ?
HTT prom inh: -9%[25.2 µM]; HTT-AS act: -10%[25.1 µM]

What do the screens show for `Nc1nc(Nc2ccc(S(N)(=O)=O)cc2)nn1C(=O)c1c(F)cccc1F`?
HTT prom inh: inconclusive; HTT-AS act: -33%

Results for O=C(COc1ccccc1)Nc1ccc2nc(SCCOc3ccccc3)sc2c1 ?
HTT prom inh: 4%; GPR32 ag: -5; HTT-AS act: -1%

Results for COc1cc(C2CC(=O)c3c([nH]c(C(=O)OC4CCCC4)c3C)C2)cc(OC)c1OC (configuration not stated) ?
HTT prom inh: 4.5µM*; GPR32 ag: 31; HTT-AS act: -54%

What do the screens show for `Cc1ccc(NC(=O)/C(C#N)=C/c2cc(C)n(-c3ccc(Br)cc3)c2C)cc1C`?
HTT prom inh: -18%; GPR32 ag: 63*; HTT-AS act: -85%

How did O=C(Nc1nonc1-c1ccc(Br)cc1)c1ccco1 do in these assays?
HTT prom inh: inconclusive; GPR32 ag: 71*; HTT-AS act: -20%

How did CCN(CC)CC(=O)OCC(=O)[C@@]1(O)CC[C@H]2[C@@H]3CCC4=CC(=O)CC[C@]4(C)[C@H]3[C@@H](O)C[C@@]21C do in these assays?
HTT prom inh: -5%; GPR32 ag: 9; HTT-AS act: -4%

Results for c1cc(OCCN2CCCCC2)cc(-c2n[nH]c3ccc(-c4ncn[nH]4)cc23)c1 ?
HTT prom inh: -25%; HTT-AS act: -21%

How did CCC(Sc1nc(-c2ccccc2)[nH]c1S(=O)(=O)c1ccc(C)cc1)C(=O)O (configuration not stated) do in these assays?
HTT prom inh: -13%; GPR32 ag: 6; HTT-AS act: -6%

Results for O=C(CS(=O)(=O)c1cccc2nsnc12)N1CCN(c2ccc(F)cc2)CC1 ?
HTT prom inh: -15%; GPR32 ag: 11; HTT-AS act: -12%

What do the screens show for `CCCCCn1c(=O)[nH]c2cc(C(=O)N3CCN(c4cccc(C)c4)C(C)C3)ccc2c1=O` (configuration not stated)?
HTT prom inh: inconclusive; GPR32 ag: 104*; HTT-AS act: -57%

What do the screens show for `COc1cc(C2c3c(-c4c(C)cc(C)cc4O)n[nH]c3C(=O)N2CCO)cc(OC)c1OC` (configuration not stated)?
HTT prom inh: -25%; GPR32 ag: inconclusive; HTT-AS act: -18%
